The results in this text go back to PubChem BioAssay (Tox21).

Where “and” joins values, the source holds several entries; their conditions need not be identical. Equal values may be shown once. Results filed as inconclusive are left out. Where a structure was tested more than once in an assay, its records may differ in their call. Calls of active or inactive are those of the source. Unless noted, calls follow the shape of the dose curve; as a rule, active = well fitted curve in the direction sought with a large enough effect in the repeat runs; inconclusive = weak or mixed curves; inactive = no such curve, though single readings can be large; an effect the other way counts as inactive or inconclusive.

Assay [1] in a line: qHTS assay to identify small molecule agonists of the retinoic acid receptor (RAR) signaling pathway (AID 1159553). Also: potency is read from the fitted curve at half-maximal effect. The procedure, abridged:
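Luminescence was measured 30 min after luciferase reagent addition at room temperature. Before that, C3RL4 reporter cells (1,000 per well, plated overnight) were treated with compound for 6 hr at 37 C and 5% CO2.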
(In general: Quantitative high-throughput screening tests each substance at several concentrations.)

Assay [2] concerns the target Luciferin 4-monooxygenase (Photinus pyralis) (UniProt P08659). As to the kind of experiment: qHTS assay to identify small molecule inhibitors of firefly luciferase (AID 1224835). Also: nearly all actives have a fitted effect of over 25% in size. Also: potency is read from the fitted curve at half-maximal effect. The gist of the method: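 Inhibition of purified Photinus luciferase is measured by luminescence. Substrate levels (D-luciferin, ATP) sit at their KM values. Each compound is tested in a concentration series.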

A short description of assay [3]: qHTS assay to identify small molecule agonists of the constitutive androstane receptor (CAR) signaling pathway - cell viability counter screen (AID 1224836). Also: series mostly up to about 92 µM; nearly all actives have a fitted effect of over 45% in size. The procedure, abridged: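 Double-stable HepG2 hepatoma cells (hCAR plus CYP2B6-2.2kb) are treated for 23 h at 37 C with test compounds in 15-point concentration series. PK11195 at 0.75 uM final is co-added. Cell viability is quantified by CellTiter-Fluor.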

A short description of assay [4]: qHTS assay to identify small molecule antagonists of the constitutive androstane receptor (CAR) signaling pathway - cell viability counter screen (AID 1224837). Also: series mostly up to about 92 µM; nearly all actives have a fitted effect of over 45% in size. The gist of the method:
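Cytotoxicity counter-screen: CellTiter-Fluor fluorescence after 23 h compound exposure (15-point qHTS) in double-stable HepG2-CYP2B6-hCAR cells, with 50 nM CITCO added.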

The target of assay [5] is Nuclear receptor subfamily 1 group I member 3 (Homo sapiens) (UniProt Q14994). As to the kind of experiment: qHTS assay to identify small molecule antagonists of the constitutive androstane receptor (CAR) signaling pathway (AID 1224838).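 Also: HepG2 cells stably expressing hCAR with CYP2B6 luciferase reporter stimulated by CITCO; nearly all actives have a fitted effect of over 40% in size.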 The procedure, abridged: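 Antagonism measured as luciferase signal (ONE-Glo, 30 min, room temperature) in CAR-stimulated cells: HepG2-CYP2B6-hCAR double-stable line exposed 24 hr at 37 C to compound in a 15-point series plus 50 nM CITCO.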

Assay [6] shares this target. Description: qHTS assay to identify small molecule agonists of the constitutive androstane receptor (CAR) signaling pathway (AID 1224839). Also: nearly all actives have a fitted effect of over 15% in size. Also: potency is read from the fitted curve at half-maximal effect.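 As to activation: HepG2 cells stably carrying human CAR and a CYP2B6 luciferase reporter; series mostly up to about 92 µM.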 The procedure, abridged: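 Readout: firefly luciferase luminescence via ONE-Glo. System: HepG2 double-stable for hCAR and CYP2B6-2.2kb. Conditions: 15-point compound titration, PK11195 at 0.75 uM final, 24 h incubation.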
The nature of assay [7]: qHTS assay to identify small molecule antagonists of the estrogen related receptor signaling pathway with the pleiotropic PPARgamma coactivator (PGC) from Tox21 10K library - cell viability counter screen (AID 1224840; active = well fitted cell-killing curve with a large enough effect in the repeat runs, not every such curve was filed as active; also: nearly all actives have a fitted effect of over 40% in size). The procedure, abridged: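 Counter-screen for cytotoxicity: after 17.5 h compound exposure at 37 C, CellTiter-Fluor reagent added to PGC/ERR cells for 30 min and fluorescence read. Cells were seeded at 2,000 per well 6 h before dosing.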

The target of assay [8] is Thyrotropin receptor (Homo sapiens) (UniProt P16473). Description: qHTS assay to identify small molecule agonists of the thyroid stimulating hormone receptor (TSHR) signaling pathway (AID 1224843; calls by dose curve; also: nearly all actives have a fitted effect of over 45% in size). The procedure, abridged: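 Agonist activity read as cAMP rise via d2/cryptate HTRF competition, 1 h room-temperature detection, in HEK293 cells expressing TSHR. Fifteen-point titrations, each run in triplicate, with a 30 min room-temperature incubation beforehand.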

A short description of assay [9]: qHTS assay to identify small molecule agonists of the hypoxia (HIF-1) signaling pathway - cell viability counter screen (AID 1224844; calls by dose curve; also: nearly all actives have a fitted effect of over 50% in size; also: potency is read from the fitted curve at half-maximal effect). The procedure, abridged:
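Cytotoxicity measured by CellTiter-Glo ATP luminescence in the wells also read for beta-lactamase signal. Cells were HRE-bla ME-180 (2,000/well, 0.5% dialyzed FBS), exposed to compounds for 17 h at 37C.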

The nature of assay [10]: qHTS assay to identify small molecule agonists of the hypoxia (HIF-1) signaling pathway (AID 1224846; active = well fitted activation curve with a large enough effect in the signal ratio in the repeat runs, not every such curve was filed as active; the % refers to the signal ratio). The gist of the method: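 Compounds added to ME-180 cells carrying hypoxia-response-element beta-lactamase reporter (0.5% dialyzed FBS, 5 h preplating), 17 h at 37C; agonist activity detected by CCF4-AM B/G FRET read-out.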
Assay [11] is described as follows: qHTS assay to identify small molecule agonists of H2AX (AID 1224845; active = well fitted activation curve with a large enough effect in the signal ratio in the repeat runs, not every such curve was filed as active; the % refers to the signal ratio). The procedure, abridged:
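Phospho-H2AX Ser139 measured by HTRF (ex 320 nm; em 665 and 620 nm) after 24 hr antibody incubation. Compounds, 15 concentrations, 0.76% DMSO, were applied to CHO-K1 cells for 3hr at 37C before lysis.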

Assay [12] is described as follows: qHTS assay to identify small molecule antagonists of the estrogen related receptor (ERR) signaling pathway from Tox21 library - cell viability counter screen (AID 1224834). Also: nearly all actives have a fitted effect of over 30% in size. The procedure, abridged:
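CellTiter-Fluor fluorescence, read after 30 min at 37 C, measures viability of ERR cells. Cells plated at 2,000/well and incubated 6 h before pin-tool compound addition, then exposed 17.5 hours at 37 C.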

A short description of assay [13]: qHTS assay to identify small molecule antagonists of the estrogen related receptor signaling pathway with the pleiotropic PPARgamma coactivator (PGC) from Tox21 10K library (AID 1224841; call rule not given here; also: actives are mostly falling curves and most rising ones were filed inactive; nearly all actives have a fitted effect of over 50% in size; also: potency is read from the fitted curve at half-maximal effect). The procedure, abridged:
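Luminescence (One-Glo, 30 min at room temperature) after 18 h compound treatment at 37 C of PGC/ERR reporter cells plated at 2,000 cells/well and settled 6 h beforehand.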

Assay [14] in a line: qHTS assay to identify small molecule agonists of the estrogen related receptor signaling pathway with the pleiotropic PPARgamma coactivator (PGC) from Tox21 10K library (AID 1224842). Also: nearly all actives have a fitted effect of over 15% in size. Also: potency is read from the fitted curve at half-maximal effect. The procedure, abridged: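 Luminescence from One-Glo (30 min, room temperature) measured after PGC/ERR cells had 18 h at 37 C with pinned compound (23 nL in DMSO). Cells had been seeded at 2,000 per well and pre-incubated 6 h.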

Nuclear receptor subfamily 1 group I member 3 (Homo sapiens), sequence (Q14994 whole entry, looked up): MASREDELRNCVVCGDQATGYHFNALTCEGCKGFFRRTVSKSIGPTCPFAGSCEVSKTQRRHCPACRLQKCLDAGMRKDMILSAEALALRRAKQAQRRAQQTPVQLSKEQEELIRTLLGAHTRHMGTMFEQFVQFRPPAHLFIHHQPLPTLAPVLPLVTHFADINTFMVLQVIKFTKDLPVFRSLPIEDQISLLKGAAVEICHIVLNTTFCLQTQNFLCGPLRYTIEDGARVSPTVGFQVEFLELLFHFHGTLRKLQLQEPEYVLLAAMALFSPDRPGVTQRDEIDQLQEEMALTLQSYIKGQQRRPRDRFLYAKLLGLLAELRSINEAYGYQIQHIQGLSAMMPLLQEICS
Luciferin 4-monooxygenase (Photinus pyralis), sequence (P08659 whole entry, looked up): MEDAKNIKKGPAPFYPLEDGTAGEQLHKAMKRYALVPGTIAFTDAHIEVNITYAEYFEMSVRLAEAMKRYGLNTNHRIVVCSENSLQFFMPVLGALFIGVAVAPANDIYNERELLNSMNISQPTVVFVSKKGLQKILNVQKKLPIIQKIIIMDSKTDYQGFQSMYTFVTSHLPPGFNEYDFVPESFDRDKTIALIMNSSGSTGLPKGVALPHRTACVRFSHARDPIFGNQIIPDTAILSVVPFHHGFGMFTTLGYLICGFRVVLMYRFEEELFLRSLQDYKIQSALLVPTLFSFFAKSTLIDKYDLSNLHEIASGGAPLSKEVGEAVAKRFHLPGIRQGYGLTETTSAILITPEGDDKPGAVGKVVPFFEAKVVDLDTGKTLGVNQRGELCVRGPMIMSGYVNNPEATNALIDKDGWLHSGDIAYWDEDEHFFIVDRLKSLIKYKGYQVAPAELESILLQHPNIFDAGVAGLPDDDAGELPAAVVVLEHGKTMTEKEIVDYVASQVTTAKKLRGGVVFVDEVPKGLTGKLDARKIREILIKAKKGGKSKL
Thyrotropin receptor (Homo sapiens), sequence (P16473 whole entry, looked up): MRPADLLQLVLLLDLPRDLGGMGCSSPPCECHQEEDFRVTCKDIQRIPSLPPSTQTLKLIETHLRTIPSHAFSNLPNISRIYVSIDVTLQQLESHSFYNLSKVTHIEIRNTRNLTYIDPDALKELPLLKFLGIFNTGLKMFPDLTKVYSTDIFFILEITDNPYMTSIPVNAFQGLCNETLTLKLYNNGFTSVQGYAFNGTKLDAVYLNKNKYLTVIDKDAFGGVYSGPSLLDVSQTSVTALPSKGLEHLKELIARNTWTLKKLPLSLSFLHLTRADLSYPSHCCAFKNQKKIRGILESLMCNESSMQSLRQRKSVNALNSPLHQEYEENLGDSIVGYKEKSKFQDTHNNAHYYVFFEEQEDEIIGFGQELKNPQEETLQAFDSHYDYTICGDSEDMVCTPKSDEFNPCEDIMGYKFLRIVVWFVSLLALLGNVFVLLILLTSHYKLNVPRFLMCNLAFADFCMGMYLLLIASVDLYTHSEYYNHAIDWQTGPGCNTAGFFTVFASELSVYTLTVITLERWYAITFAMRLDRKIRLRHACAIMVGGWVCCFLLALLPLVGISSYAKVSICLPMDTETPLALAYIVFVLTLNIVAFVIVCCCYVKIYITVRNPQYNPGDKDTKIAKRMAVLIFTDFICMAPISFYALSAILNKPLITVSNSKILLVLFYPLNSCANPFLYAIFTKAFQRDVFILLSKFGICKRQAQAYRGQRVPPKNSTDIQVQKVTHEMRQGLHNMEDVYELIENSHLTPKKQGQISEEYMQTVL

As for `C1CCC(NC2CCCCC2)CC1`, the Potency result in [1], in assay [2], in [3], in assay [4], in [5] and in assay [6] was “inactive” throughout. Further, the Potency entry in [7], in assay [8] and in [9] was “inactive” throughout. The result in assay [10] was inactive.

On to `CCCCCCCCCCCC(=O)O`, for which the Potency result in assay [1], in assay [3], in assay [4], in [7], in assay [8] and in [9] was “inactive” throughout. Besides, the Potency result in assay [11] was “inactive”. In addition, in assay [2], the Potency is 40 µM (active) and 57.6 µM (active) and 71 µM (active). Moreover, the result in assay [10] was inactive.

Take `CCOP(=S)(OCC)Oc1ccc2c(C)c(Cl)c(=O)oc2c1`: the Potency entry is “inactive and 11.9 µM (active)” in assay [1]; “inactive and 15.5 µM (active)” in assay [2]; 31 µM (active) and 27.3 µM (active) and 29.8 µM (active) in assay [6]; “inactive and 11.9 µM (active)” in [14]. Also, the Potency result in [12], in assay [3], in assay [4], in assay [5], in assay [7] and in [13] was “inactive” in each case. Besides, the Potency result in [8], in assay [9] and in assay [11] was “inactive” throughout. Moreover, in [10], the compound was classed as inactive.

Turning to `OCCOc1ccccc1`, the Potency entry in assay [1], in assay [2], in [3], in [4], in [5] and in assay [6] was “inactive” in each case. Also, the Potency entry in assay [7], in assay [13], in [14], in [8] and in assay [11] was “inactive” in each case. The compound was classed as inactive in assay [10].

Consider `COc1ccccc1N`, for which the Potency entry in assay [1], in assay [12], in assay [2], in [3], in assay [4] and in [7] was “inactive” throughout. The Potency entry in assay [13] and in assay [14] was “inactive” throughout. In addition, the compound was classed as inactive in assay [10].

With `CCCC[n+]1ccccc1`, the Potency result in assay [1], in assay [2], in [3], in assay [4], in assay [7] and in [8] was “inactive” throughout. Further, the Potency result in [9] was “inactive”. In [10], the outcome was inactive.

For `O=C(O)CCl`, the Potency entry in assay [1], in assay [2], in assay [3], in assay [4], in [7] and in [13] was “inactive” each time. In addition, the Potency entry in [14] and in assay [8] was “inactive” throughout. Also, the compound was classed as inactive in [10].

Regarding `COCC(=O)N(c1c(C)cccc1C)C(C)C(=O)OC` (configuration not stated), the Potency entry in [1], in assay [12], in assay [2], in assay [3], in [4] and in assay [5] was “inactive” throughout. Further, the Potency entry in [6], in assay [7], in [13], in [14] and in assay [8] was “inactive” each time. The call in assay [10] was inactive.

`O=[N+]([O-])c1ccccc1O`: the Potency entry in [1], in assay [2], in assay [3], in [4], in [5] and in assay [6] was “inactive” in each case. Also, the Potency result in assay [7], in assay [13], in assay [14] and in [9] was “inactive” each time. Moreover, the call in [10] was inactive.

On to `O=[N+]([O-])O`, for which the Potency entry in [1], in assay [3], in assay [4], in assay [7] and in assay [8] was “inactive” throughout. In [10], the compound was classed as inactive.

For `COP(=O)(OC)C(O)C(Cl)(Cl)Cl` (configuration not stated), the Potency entry in [1], in assay [12], in [2], in assay [3], in assay [4] and in assay [5] was “inactive” each time. Further, the Potency result in [7], in [14] and in assay [8] was “inactive” in each case. The Potency in assay [13] is 24.6 µM (active) and inactive.

With `CCNc1nc(Cl)nc(NCC)n1`, the Potency result in assay [1], in assay [2], in assay [3], in assay [4], in assay [5] and in [6] was “inactive” throughout. In addition, the Potency result in assay [7], in assay [13], in assay [14] and in assay [8] was “inactive” each time. Also, in assay [9], the Potency is 55.2 µM (active) and inactive. Moreover, the result in [10] was inactive.
